# Compound activity as filed in PubChem.
# Shown are actives, neighbours in structure and some others; about 5.4% of the full set was active somewhere.
# 15-hLO-2 inh: qHTS Assay for Inhibitors of 15-hLO-2 (15-human lipoxygenase 2); 110,000 compounds, 0.56% hits; Polyunsaturated fatty acid lipoxygenase ALOX15B (Homo sapiens), O15296; Potency, µM (highest dose often 57.1 µM), for inactives: at the top dose activity change, negative = inhibition, usual class: inhibitors; purified 15hLO-2, xylenol orange hydroperoxide absorbance; AID 881, 2007; also: potency is read from the fitted curve at half-maximal effect; nearly all actives have a fitted effect of over 60% in size
#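 Read-out: hydroperoxide product oxidises ferrous iron, measured as xylenol orange complex via the 573-to-405 nm absorbance ratio after 30 min. Reaction: 50 nM enzyme, 15 min compound preincubation, 45 uM arachidonic acid, 90 min RT, Hepes pH 7.5 with Triton X-100.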
# HPGD inh: qHTS Assay for Inhibitors of HPGD (15-Hydroxyprostaglandin Dehydrogenase) | Potency, µM, for the others: at the top dose activity change, negative = inhibition, hits mostly inhibitors | 15-hydroxyprostaglandin dehydrogenase [NAD(+)] (Homo sapiens), P15428 | 150,000 compounds, 4.3% hits | AID 894, 2007 | purified HPGD, NADH fluorescence kinetic, PGE2 substrate; active = well fitted inhibition curve with a large enough effect, not every such curve was filed as active; inconclusive = small, poorly fitted or top-dose-only effect, or another doubt; inactive = no such curve, though single readings can be large or run the other way; also: potency is read from the fitted curve at half-maximal effect
# Target sequence (P15428 whole entry, looked up): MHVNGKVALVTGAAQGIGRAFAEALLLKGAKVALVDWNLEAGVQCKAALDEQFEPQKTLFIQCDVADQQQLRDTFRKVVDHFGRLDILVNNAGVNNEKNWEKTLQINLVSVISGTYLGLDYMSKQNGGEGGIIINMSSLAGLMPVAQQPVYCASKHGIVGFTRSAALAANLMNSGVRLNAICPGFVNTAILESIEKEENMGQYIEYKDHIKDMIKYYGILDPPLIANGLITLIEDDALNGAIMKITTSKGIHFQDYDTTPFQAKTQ
#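 NADH formation kinetics: reaction with 30 uM PGE2 and 1 mM NAD+ (final), 20 nM enzyme, Tris-HCl pH 8 with Tween 20, after 15 min compound preincubation at room temperature. Fluorescence change, last versus first of five reads.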
# ALOX12 inhib: qHTS Assay for Inhibitors of 12-hLO (12-human lipoxygenase); Potency, µM (top dose mostly 57.1 µM), for inactives: at the top dose activity change, negative = inhibition, usual class: inhibitors; Polyunsaturated fatty acid lipoxygenase ALOX12 (Homo sapiens), P18054; 150,000 compounds, 0.12% hits; purified 12-hLO, xylenol orange hydroperoxide absorbance; also: potency is read from the fitted curve at half-maximal effect; nearly all actives have a fitted effect of over 55% in size
#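 Purified human 12hLO (150 nM), preincubated 15 min with compound, then 40 uM arachidonic acid for 30 min, room temperature, Hepes pH 7.0 with 0.01% Triton X-100. Hydroperoxide detected by ferrous iron/xylenol orange; 573/405 nm absorbance ratio gives reaction progress.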
# IMPase cell inh: qHTS Assay for Identifying the Cell-Membrane Permeable IMPase Inhibitors. 120,000 tested, under 10 active. AID 901, 2007. CHO-M1 cells, IP1 accumulation, HTRF TR-FRET ratio. inhibition (IP1 accumulation), % at 46.1 µM; active = well fitted curve in the direction sought with a large enough effect in the signal ratio, not every such curve was filed as active; inconclusive = small, poorly fitted or top-dose-only effect, or a change in a side signal; inactive = no such curve, though single readings can be large or run the other way; the % refers to the signal ratio;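 also: cells stimulated with carbachol in lithium chloride buffer; plate controls were DMSO basal wells for no effect and reference inhibitor wells for full effect; higher means more IMPase inhibition seen as more IP1 and lower FRET ratio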
# Target sequence (P97697 whole entry, looked up): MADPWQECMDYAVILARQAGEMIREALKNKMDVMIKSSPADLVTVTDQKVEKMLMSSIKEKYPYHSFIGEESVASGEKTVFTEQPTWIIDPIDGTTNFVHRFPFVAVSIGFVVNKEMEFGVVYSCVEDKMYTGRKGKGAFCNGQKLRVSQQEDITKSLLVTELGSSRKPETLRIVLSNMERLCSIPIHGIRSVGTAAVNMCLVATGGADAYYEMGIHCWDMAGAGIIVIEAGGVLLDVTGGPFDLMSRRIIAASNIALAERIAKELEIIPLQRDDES
#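 Cellular IMPase inhibition is scored as a rise in cytosolic IP1, detected by competitive TR-FRET between d2-labelled IP1 and a europium anti-IP1 antibody. M1-expressing CHO cells were stimulated with carbachol for 30 min at 37C, with lithium (50 mM LiCl) present in the buffer.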
# IMPase Li inh: qHTS Assay for Identifying the Cell-Membrane Permeable IMPase Inhibitors: Potentiation with Lithium. AID 1457, 2008. Potency, µM (highest dose often 59.4 µM), without a hit: at the highest dose activity, negative = IMPase inhibition, actives largely listed as inhibitors. CHO-M1 cells, IP1 TR-FRET (IP-One), carbachol + lithium. 210,000 compounds, 0.35% hits;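 also: IP1 builds up when IMPase is blocked and the TR-FRET signal falls; potency is read from the fitted curve at half-maximal effect; plate controls were basal vehicle for no effect and high inhibitor control for full effect; nearly all actives have a fitted effect of over 50% in size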
#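 Test compounds were applied to CHO-M1 cells previously cultured for 16–30 h at 2000 per well. A small lithium amount accompanied them; after 30 min at 37C, IP1 was quantified by TR-FRET.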
# PNC assembly inh: High Content Assay for Compounds that inhibit the Assembly of the Perinucleolar Compartment | activity change (PNC), negative = inhibition, % at 10 µM | 140,000 compounds, 3.1% hits | PC3M PTB-GFP, PNC prevalence imaging, 16 h; hits give low values;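 active = readout at or below -70, meaning at least 70% loss of cells showing the perinucleolar compartment, a nuclear body marking cancer cells; inconclusive = readout between -30 and a set limit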;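 also: plate controls were DMSO wells for no effect and camptothecin positive control wells for full effect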
#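 Compounds are pinned in duplicate onto adhered PC3M cells stably expressing GFP-tagged PTB and incubated 16 h at 37 C. Cells are then fixed, nuclei stained with Hoechst, and PNC-positive cells counted.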
# Numbers without * were called inactive; u = inconclusive; x = no result shown; [ ] = dose if it differs, or a comment. Unless noted, calls follow the shape of the dose curve; as a rule, active = well fitted curve in the direction sought with a large enough effect; inconclusive = small, poorly fitted or top-dose-only effect, or another doubt; inactive = no such curve, though single readings can be large; an effect the other way counts as inactive or inconclusive. Unless noted, % is scaled to controls: 0 for no effect and ±100 for the full control effect.
SMILES,15-hLO-2 inh,HPGD inh,ALOX12 inhib,IMPase cell inh,IMPase Li inh,PNC assembly inh
CCCc1cc(=O)n2[nH]c(-c3ccc(C)cc3)cc2n1,-3%,u,-7%,-4,0%[38.3 µM],-3
Cc1ccc2cc3cc(C(=O)NCCN4CCOCC4)oc3nc2c1,x,u,0%,-4,4%,-100*
CCCCOc1ccc(CN2CCC(O)CC2)cc1,-14%,-20%,3%,13,39%[38.3 µM],-100*
O=C(COC(=O)C1CCN(S(=O)(=O)c2cccs2)CC1)c1ccccc1,x,x,x,x,-2%,x
CCCCCCNC(=O)Cc1c(O)c2ccccc2[nH]c1=O,1%,u,-8%,-3,12%[38.3 µM],u
O=C1CC(Nc2ccc(N3CCOCC3)cc2)C(=O)N1c1cccc(C(F)(F)F)c1 (stereo not given),20µM*,-27%,u,8,57%[38.3 µM],22
CCc1ccc(C2c3c(oc4ccc(F)cc4c3=O)C(=O)N2CCc2ccc(OC)cc2)cc1 (stereo not given),x,x,x,-12,x,x
O=C(Nc1ccc2oc(-c3cccc4c(Br)cccc34)nc2c1)c1ccc(F)cc1,x,x,x,-9,x,x
Cc1ccccc1OCC(=O)Nc1ccc(Cc2ccncc2)cc1,x,18µM*,1%,x,14%,u
CCOC(=O)CSC1=C(C#N)C(c2ccccc2)C(C(C)=O)=C(C)N1 (stereo not given),-13%,-21%,5%,5,-2%[38.3 µM],76
Cc1ccc(C(=O)Nc2cc3cc(Cl)ccc3oc2=O)cc1,x,x,x,-15,x,x
O=C(CC(c1ccccc1)c1ccccc1O)NCc1ccccc1Cl (stereo not given),x,16µM*,0%,x,24%,u
C=C1c2ccccc2O[C@H](C(=O)OCC)[C@@H]1CC(C)(C)c1ccccc1,-2%[0.0915 µM],-14%,-14%[0.00818 µM],x,18%,x
COc1ccc(Br)c(C(=O)Nc2cc3c(cc2N2CCOCC2)n(C)c(=O)n3C)c1,x,x,x,10,x,x
Cc1ccc(NC(=O)c2ccc(NCC3CCCO3)c([N+](=O)[O-])c2)cc1Cl (stereo not given),u,14µM*,-16%,8,22%[38.3 µM],u
Cc1ccc(Cn2nnc3c(=O)[nH]c(C4CCN(S(=O)(=O)c5cc(C)ccc5C)CC4)nc32)cc1,u,22µM*,-9%,1,0%[38.3 µM],44
S=C(Nc1ccc(Oc2ccccc2)cc1)NC1CCCC1,x,-6%,14µM*,-19,9%,u
N#Cc1c(NC(=O)C2CCCO2)sc2c1CCCCCC2 (stereo not given),x,u,-2%,x,13%,-26
O=C(Nc1ccc(N=Nc2ccccc2)cc1)c1cccc(Cl)c1,2%,2%,-2%,13,-7%,-111*
CC(C)OC(=O)[C@H]1O[C@H](CCCCOCc2ccccc2)[C@@H](C)[C@H]2O[C@H]21,x,-5%,x,x,18%,x
CCC(=O)Nc1ccc(S(=O)(=O)NCCc2ccccc2)cc1,2%,-6%,0%,0,-4%[38.3 µM],29
O=C(CSc1nc2ccccc2s1)c1sc2sc3ccccc3[n+]2c1O,-29%[11.4 µM],u,-5%[11.4 µM],x,-27%,x
CCOC(=O)c1cnc2ccc(C(=O)OC)cc2c1Nc1ccccc1CC,x,x,x,-1,x,x
O=C1c2ccccc2C(=O)c2c(NC3CCCCC3)ccc(Nc3ccc(S(=O)(=O)O)cc3)c21,-24%[11.4 µM],-17%,-13%[11.4 µM],x,11%,x
